# Data taken from PubChem BioAssay AID1159580 (chemical genetic matrix, 2015).
# Hit rate of the full screen: of about 5,500 compounds, about 2,000 (36%) were called active. Not shown: some 18% with an inconclusive outcome. The list shows a part of the results. A number with no mark means an inactive call. No stated cut-off is given here; in the data, active means normalized growth mostly below about 0.91 (no sharp cut-off); inconclusive means no clear call, values can overlap the other calls; inactive means mostly above about 0.92.
# Assay: chemical genetic growth profiling, strain panel (AID 1159580);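 further: tested at 20 µM; growth read once vehicle control cultures reached saturation at 30 °C; 1 = growth at the plate median or of vehicle wells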
# Details: S. cerevisiae deletion strains, growth OD
# [1] = locus YDL101C, strain DUN1, stronger effect = lower value
# [2] = locus YHR030C, strain SLT2, stronger effect = lower value
structure (smiles),measurement,setting,value
O=C(Nc1ccc(Cl)cc1Cl)c1cnccn1,normalized growth,"locus YAL013W, strain DEP1, stronger effect = lower value",0.943
same,normalized growth,"locus YBR229C, strain ROT2, stronger effect = lower value",0.963
same,normalized growth,"locus YCL061C, strain MRC1, stronger effect = lower value",0.98
same,normalized growth,[1],0.982
same,normalized growth,"locus YDL134C, strain PPH21, stronger effect = lower value",0.989
same,normalized growth,"locus YDR150W, strain NUM1, stronger effect = lower value",0.989
same,normalized growth,"locus YEL061C, strain CIN8, stronger effect = lower value",0.95
same,normalized growth,"locus YGR078C, strain PAC10, stronger effect = lower value",0.991
same,normalized growth,[2],0.606 (active)
same,normalized growth,"locus YHR087W, strain rtc3, stronger effect = lower value",0.973
same,normalized growth,"locus YJR043C, strain POL32, stronger effect = lower value",1.01
same,normalized growth,"locus YJR075W, strain HOC1, stronger effect = lower value",1.01
same,normalized growth,"locus YKL190W, strain CNB1, stronger effect = lower value",0.862 (active)
same,normalized growth,"locus YLR039C, strain RIC1, stronger effect = lower value",0.788 (active)
same,normalized growth,"locus YLR058C, strain SHM2 (second series), stronger effect = lower value",0.975
same,normalized growth,"locus YLR085C, strain ARP6, stronger effect = lower value",0.656 (active)
same,normalized growth,"locus YLR262C, strain YPT6, stronger effect = lower value",0.87
same,normalized growth,"locus YML094W, strain GIM5, stronger effect = lower value",0.91
same,normalized growth,"locus YMR219W, strain ESC1, stronger effect = lower value",0.99
same,normalized growth,"locus YMR263W, strain SAP30, stronger effect = lower value",0.966
same,normalized growth,"locus YNL153C, strain GIM3, stronger effect = lower value",0.98
same,normalized growth,"locus YNL298W, strain CLA4 (second series), stronger effect = lower value",0.911
same,normalized growth,"locus YNL322C, strain KRE1, stronger effect = lower value",0.986
same,normalized growth,"locus YNR030W, strain Alg12, stronger effect = lower value",0.94
same,normalized growth,"locus YOL006C, strain TOP1, stronger effect = lower value",0.773
same,normalized growth,"locus YPL055C, strain LGE1, stronger effect = lower value",0.9
same,normalized growth,"locus YPL241C, strain CIN2, stronger effect = lower value",0.9
same,normalized growth,"locus YPR135W, strain CTF4, stronger effect = lower value",0.768
O=C(Nc1ccc(Cl)cc1Cl)c1cnccc1C(F)(F)F,normalized growth,"locus YAR019C, strain CDC15, stronger effect = lower value",0.978
same,normalized growth,"locus YBL105C, strain PKC1, stronger effect = lower value",0.976
same,normalized growth,"locus YBR135W, strain CKS1, stronger effect = lower value",0.981
same,normalized growth,"locus YBR136W, strain MEC1, stronger effect = lower value",0.971
same,normalized growth,"locus YBR160W, strain CDC28, stronger effect = lower value",0.974
same,normalized growth,"locus YDL017W, strain CDC7, stronger effect = lower value",0.984
same,normalized growth,"locus YDL028C, strain MPS1, stronger effect = lower value",0.976
same,normalized growth,[1],0.964
same,normalized growth,"locus YDL108W, strain KIN28, stronger effect = lower value",0.97
same,normalized growth,"locus YDL132W, strain cdc53, stronger effect = lower value",0.972
same,normalized growth,"locus YDL214C, strain PRR2, stronger effect = lower value",0.987
same,normalized growth,"locus YDR052C, strain DBF4, stronger effect = lower value",0.977
same,normalized growth,"locus YDR054C, strain cdc34, stronger effect = lower value",0.977
same,normalized growth,"locus YDR226W, strain ADK1, stronger effect = lower value",0.976
same,normalized growth,"locus YDR477W, strain SNF1, stronger effect = lower value",0.981
same,normalized growth,"locus YER123W, strain YCK3, stronger effect = lower value",0.958
same,normalized growth,"locus YER133W, strain GLC7, stronger effect = lower value",0.976
same,normalized growth,"locus YFL009W, strain cdc4, stronger effect = lower value",0.971
same,normalized growth,"locus YFL029C, strain CAK1, stronger effect = lower value",0.975
same,normalized growth,"locus YFR003C, strain YPI1, stronger effect = lower value",0.977
same,normalized growth,"locus YFR019W, strain FAB1, stronger effect = lower value",0.98
same,normalized growth,"locus YFR028C, strain CDC14, stronger effect = lower value",0.97
same,normalized growth,"locus YGR040W, strain KSS1, stronger effect = lower value",0.977
same,normalized growth,"locus YGR052W, strain FMP48, stronger effect = lower value",1.13
same,normalized growth,"locus YGR092W, strain DBF2, stronger effect = lower value",0.998
same,normalized growth,[2],1.15
same,normalized growth,"locus YHR079C, strain IRE1, stronger effect = lower value",1.09
same,normalized growth,"locus YHR082C, strain KSP1, stronger effect = lower value",1.11
same,normalized growth,"locus YHR205W, strain SCH9, stronger effect = lower value",0.974
same,normalized growth,"locus YIL147C, strain SLN1, stronger effect = lower value",0.971
same,normalized growth,"locus YJL095W, strain BCK1, stronger effect = lower value",1.14
same,normalized growth,"locus YJL128C, strain PBS2, stronger effect = lower value",0.935
same,normalized growth,"locus YJL157C, strain FAR1, stronger effect = lower value",0.973
same,normalized growth,"locus YJR016C, strain ILV3, stronger effect = lower value",0.976
same,normalized growth,"locus YJR066W, strain TOR1 (second series), stronger effect = lower value",1
same,normalized growth,"locus YJR066W, strain TOR1, stronger effect = lower value",1.12
same,normalized growth,"locus YKL048C, strain ELM1, stronger effect = lower value",0.974
same,normalized growth,"locus YKL067W, strain YNK1, stronger effect = lower value",0.981
same,normalized growth,"locus YKL101W, strain HSL1, stronger effect = lower value",0.986
same,normalized growth,"locus YKL193C, strain SDS22, stronger effect = lower value",0.967
same,normalized growth,"locus YKL203C, strain TOR2, stronger effect = lower value",1.05
same,normalized growth,"locus YLR113W, strain HOG1, stronger effect = lower value",1.05
same,normalized growth,"locus YLR133W, strain CKI1, stronger effect = lower value",0.988
same,normalized growth,"locus YLR403W, strain SFP1, stronger effect = lower value",0.967
same,normalized growth,"locus YML070W, strain DAK1, stronger effect = lower value",0.98
same,normalized growth,"locus YMR001C, strain CDC5, stronger effect = lower value",0.972
same,normalized growth,"locus YMR205C, strain PFK2 (second series), stronger effect = lower value",0.993
same,normalized growth,"locus YMR277W, strain FCP1, stronger effect = lower value",0.962
same,normalized growth,"locus YNL006W, strain LST8, stronger effect = lower value",0.973
same,normalized growth,"locus YNL020C, strain ARK1, stronger effect = lower value",0.989
same,normalized growth,"locus YNL161W, strain CBK1, stronger effect = lower value",0.974
same,normalized growth,"locus YNL183C, strain NPR1, stronger effect = lower value",1.1
same,normalized growth,"locus YNL207W, strain RIO2, stronger effect = lower value",0.976
same,normalized growth,"locus YNL222W, strain SSU72, stronger effect = lower value",0.976
same,normalized growth,"locus YNL307C, strain MCK1 (second series), stronger effect = lower value",0.988
same,normalized growth,"locus YOL078W, strain AVO1, stronger effect = lower value",0.975
same,normalized growth,"locus YOL136C, strain PFK27, stronger effect = lower value",0.982
same,normalized growth,"locus YOR061W, strain CKA2, stronger effect = lower value",0.99
same,normalized growth,"locus YOR119C, strain RIO1, stronger effect = lower value",1.01
same,normalized growth,"locus YOR231W, strain MKK1, stronger effect = lower value",1.1
same,normalized growth,"locus YOR329C, strain SCD5, stronger effect = lower value",0.975
same,normalized growth,"locus YPL031C, strain PHO85, stronger effect = lower value",0.977
same,normalized growth,"locus YPL153C, strain RAD53, stronger effect = lower value",0.99
same,normalized growth,"locus YPL204W, strain HRR25, stronger effect = lower value",0.976
same,normalized growth,"locus YPL209C, strain IPL1, stronger effect = lower value",0.967
same,normalized growth,"locus YPL256C, strain CLN2, stronger effect = lower value",1.07
same,normalized growth,"locus YPR025C, strain CCL1, stronger effect = lower value",0.976
same,normalized growth,"locus YPR106W, strain ISR1, stronger effect = lower value",0.972
same,normalized growth,"locus YPR111W, strain DBF20, stronger effect = lower value",0.974
same,normalized growth,"strain NNK1, stronger effect = lower value",0.971
same,normalized growth,"strain TSCII, stronger effect = lower value",0.972
